Results: PubChem BioAssay (NCI)
This is part of a sample that, as a whole, favours compounds with a hit. Of some 83,000 tested, about 20% had one in any assay.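 Assay: single dose, 48 h. Readout: percent growth (0 = no net growth; negative = cell death). Active: <10.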 A number with no mark means an inactive call. The source made the active and inactive calls.

The molecules below were run on NCI-H23 lung (assay: NCI-60 one-dose screen, 48 h (100 = growth as untreated, 0 = no growth, -100 = all killed)). Settings: 10 µM unless noted.
Protocol: Growth inhibition of the NCI-H23 human Non-Small Cell Lung tumor cell line is measured as a screen for anti-cancer activity. Cells are grown in 96 well plates and exposed to the test compound for 48 hours. Compounds are tested at a single concentration, which is 10^-5 M for most compounds. The reported endpoint is percent growth (GI% or GIPRCNT), where numbers from 0 - 100% represent growth inhibition, and numbers from -100% - 0 represent cell death. For example, a value of 40 represents 60% growth inhibition. A value of 0 means no net growth occurred over the course of the experiment. A value of -40 indicates 40% of cells at the beginning of the experiment died by the end of the experiment. A value of -100 means all cells are dead at the end of the experiment.
NCI-60 Human Tumor Cell Lines Screen was performed using the standard one-dose NCI protocol, which is described in more detail at https://dtp.cancer.gov/discovery_development/nci-60/default.htm.
Compounds with GIPRCNT values below 10 were considered active. Activity score was based on GIPRCNT using the following formula: […]
Score is 0 for GIPRCNT values of 100 or above, 50 for GIPRCNT values of 0, and 100 for GIPRCNT values of -100.

Row | SMILES | growth
1 | N#Cc1c(NC(=O)c2cccs2)[n+]([O-])c2cc(C(F)(F)F)ccc2[n+]1[O-] | 95.2%
2 | Nc1ccccc1NC(=O)c1ccc(CSc2nc(N3CCOCC3)c3cccn3n2)cc1 | 22.5%
3 | O=C(O)COc1ccc2c(=O)c3sc4c(=O)c5ccccc5c(=O)c4c3c(=O)c2c1 | -39.6% (active)
4 | CCOC(=O)c1cnn(-c2nc(-c3ccc(F)cc3)c(C#N)c(N3CCOCC3)n2)c1N | 103%
5 | O=C(O)c1cn(C2CC2)c2cc(N3CCN(Cc4nnc(Nc5ccccc5)o4)CC3)c(F)cc2c1=O | 105%
6 | COc1ccc(C(=S)c2cc(OC)c(OC)c(OC)c2)cc1OC(=O)CCl | 31.4%
7 | COc1ccc2oc(=O)cc(-c3nc4ccc(N)cc4[nH]3)c2c1 | 84%
8 | COc1ccc2[nH]c(=O)c(/C=C/C(=O)/C=C/c3ccc(O)c(OC)c3)cc2c1 | 5.43% (active)
9 | CC(=O)Nc1nc2c(c(N)c1C#N)C(c1cccc(Cl)c1)C1=C(CCCC1=O)N2c1sc2c(c1C#N)CCCC2 (stereo not given) | 67%
10 | C=C1C(=O)O[C@H]2[C@H]1CC/C(COC(=O)c1c[nH]c3ccccc13)=C\CC[C@@]1(C)O[C@@H]21 | -52.9% (active)
11 | COc1ccc2nc(-c3ccc(OC)c(OC)c3)cc(-c3nnc(SCC(=O)Nc4ccc(C(C)=O)cc4)o3)c2c1 | 104%
12 | COc1cc(/C=N/Nc2nc(-c3ccc(F)cc3)c(C#N)c(N3CCOCC3)n2)ccc1O | 108%
13 | COc1cc(C)ccc1Oc1nc(Nc2ccc(N3CCOCC3)cc2)ncc1N=Cc1cc(C(F)(F)F)cc(C(F)(F)F)c1 | 70.4%
14 | C=CCn1c(CN2CCN(c3cc4c(cc3F)c(=O)c(C(=O)O)cn4C3CC3)CC2)n[nH]c1=S | 104%
15 | CCCCCCCc1n(Cc2ccc3ccccc3c2)c2ccccc2[n+]1Cc1ccc2ccccc2c1 | -76.9% (active)
16 | Cc1nnc(/N=C2\NC(=O)/C(=C/c3ccc(N(C)C)cc3)S2)s1 | 81.7%
17 | CNc1cccc2c1C(=O)c1cccc(N)c1C2=O | 76.3%
18 | COc1ccc(C2C(c3ccccc3)C(=O)N2c2cc(OC)c(OC)c(OC)c2)cc1I (stereo not given) | 24.6%
19 | CCc1n(Cc2ccc3ccccc3c2)c2ccccc2[n+]1Cc1ccc2ccccc2c1 | 28.8%
20 | Cc1cc2ccccc2c[n+]1CC(=O)c1ccc(-c2ccccc2)cc1 | 48.6%

Row | SMILES | growth
21 | C#C[C@@]1(O)[C@@H](CO)O[C@@H](n2cc(Cl)c3c(N)ncnc32)[C@@H]1O | 0.604% (active)
22 | COc1ccc(-c2cc(-c3nnc(SCC(=O)Nc4ccc(C(C)=O)cc4)o3)c3ccccc3n2)cc1 | 0.0219% (active)
23 | C=C(C)[C@@H]1CC[C@]2(C(=O)n3ccnc3)CC[C@]3(C)[C@H](CC[C@@H]4[C@@]5(C)CCCNC(C)(C)[C@@H]5CC[C@]43C)[C@@H]12 | 38.8%
24 | CCCCC(=O)Nc1c(C(=O)Nc2ccccc2)sc2nc3c(cc12)C(OC(=O)CCCC)CCC3 (stereo not given) | 95.6%
25 | C=C(C)[C@@H]1CC[C@]2(C(=O)N=C=S)CC[C@]3(C)[C@H](CC[C@@H]4[C@@]5(C)CCC(=O)C(C)(C)[C@@H]5CC[C@]43C)[C@@H]12 | 32.9%
26 | O=C(Nc1ccc(N=Cc2ccccc2O)cc1)NC1C=c2ccccc2=CC1 (stereo not given) | 100%
27 | Cc1nccc2c3ccc(OCc4cn(-c5ccc(Cl)cc5)nn4)cc3n(CC(C)C)c12 | 14.1%
28 | COc1ccc2[nH]c3nc4cnccc4cc3c2c1 | 95.2%
29 | CNC(=O)c1cc(Oc2ccc3c(c2)sc2nc(-c4ccc(NC(C)=O)cc4)cn23)ccn1 | 60.1%
30 | COC1=CC2C=C(C3N(c4ccccc4)NC(=O)[C@@H]4CCCN34)C(=O)NC2C=C1 (stereo not given in full) | 89.7%
31 | O=C1CCC23OC(c4ccccc4N12)C(O)C(O)C3O (stereo not given) | 102%
32 | C=C1C(=O)O[C@H]2[C@H]1CC/C(COC(=O)c1cccnc1)=C\CC[C@@]1(C)O[C@@H]21 | 79%
33 | O=C(Nc1ccc(S(=O)(=O)NC2CCCCCC2)cc1)C(c1ccccc1)S(=O)(=O)c1ccc(F)cc1 (stereo not given) | 9.28% (active)
34 | O=C1CCC23OC(C(O)c4ccccc4N12)C1C(Br)=NOC13 (stereo not given) | 99.1%
35 | O=C(N/N=C/C[C@@H]1[C@@H](/C=C/[C@@H](O)COc2cccc(Cl)c2)[C@H](O)C[C@@H]1O)c1ccncc1 | 98.2%
36 | O=c1cc(/C=N\Nc2nc(-c3ccc(Cl)cc3Cl)cs2)c2cc(Cl)ccc2o1 | 85.3%
37 | Cc1ccccc1NC(=O)c1sc2nc(C)c(C(C)O)cc2c1N (stereo not given) | 79%
38 | CC[C@]12C=CCN3CC[C@@]4(c5cc(NC(=O)CCC(=O)O[C@H]6CC[C@H]7[C@@H]8CC[C@H]9CC(=O)CC[C@]9(C)[C@H]8CC[C@]67C)c(OC)cc5N(C)[C@H]4[C@@](O)(C(=O)OC)[C@@H]1OC(C)=O)[C@@H]32 | 89.7%
39 | [2H]c1nc(Nc2ncc3cc(C(=O)N(C)C)n(C4CCCC4)c3n2)c([2H])c([2H])c1N1C([2H])([2H])C([2H])([2H])NC([2H])([2H])C1([2H])[2H] | 67.1%
40 | O=C(O)CCNC1CCCCC1 | 90.4%
